Experimental findings from PubChem BioAssay (NCATS) are described below.

Values joined by “and” are separate entries in the source; they are usually repeats but may differ in a detail not shown here. Equal values may be shown once. Results filed as inconclusive are left out. Active and inactive are the calls of the source. Unless noted, calls come from the whole dose curve; as a rule, active = well fitted curve in the direction sought with a large enough effect; inconclusive = small, poorly fitted or top-dose-only effect, or another doubt; inactive = no such curve, though single readings can be large; an effect the other way counts as inactive or inconclusive.

Test [1] deals with Cytochrome P450 3A4 (Homo sapiens) (UniProt P08684). The test can be described thus: qHTS for inhibitors of CYP3A4 against the NCATS DSHEA and TCM libraries (AID 1919971).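 Note: % is set by controls: 0 for no effect and ±100 for the full control effect; inhibition lowers luminescence from luciferin made by CYP3A4.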 Particulars: recombinant CYP3A4 enzyme activity, luminescence qHTS; series mostly up to 34.1 µM. In outline: (§1)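 Concentration-response screening with isoform-matched pro-luciferin substrates. The CYP reaction was initiated by NADPH regenerating solution and ran 30-45 min in darkness at room temperature.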

Test [2] concerns the target Cytochrome P450 2D6 (Homo sapiens) (UniProt P10635). Briefly: qHTS for inhibitors of CYP2D6 against the NCATS DSHEA and TCM libraries (AID 1919972). Note: % is set by controls: 0 for no effect and ±100 for the full control effect. Particulars: CYP2D6 enzymatic inhibition, luminescence qHTS; series mostly up to 34.1 µM. An outline of the steps: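 CYP2D6 enzyme with pro-luciferin substrate in manufacturer buffer (typically 100 mM KPO4), preincubated 15 min RT with substances (most at 19.5 nM upward); NADPH regeneration system (1x) started 30–45 min RT reaction; P450-Glo luminescence read after 30 min; quinidine as intraplate control.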

Test [3] deals with Cytochrome P450 2C9 (Homo sapiens) (UniProt P11712). Briefly: qHTS for inhibitors of CYP2C9 against the NCATS DSHEA and TCM libraries (AID 1919973). Note: potency is the fitted concentration of half-maximal effect. Particulars: recombinant CYP2C9 enzyme activity, luminescence; series mostly up to 34.1 µM. An outline of the steps: as §1
The target in test [4] is Cytochrome P450 2C19 (Homo sapiens) (UniProt P33261). Briefly: qHTS for inhibitors of CYP2C19 against the NCATS DSHEA and TCM libraries (AID 1919974).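 Note: luminescence from luciferin released by CYP2C19 oxidation of a pro-luciferin substrate; % is set by controls: 0 for no effect and ±100 for the full control effect.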 Particulars: CYP2C19 enzyme inhibition, luminescence qHTS; series mostly up to 34.1 µM. An outline of the steps:
as §1

Test [5] in a line: KB-3-1 P-gp reporter qHTS against the NCATS DSHEA and TCM libraries (AID 1919975). Note: 0% is about no effect. Particulars: KB-3-1 parental cells, CellTiter-Glo luminescence viability, 72 h; series mostly up to 26.1 µM. In outline: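 Cell viability by CellTiter-Glo luminescence following ~72 h compound exposure (concentration-response). Uses parental, non-P-gp-overexpressing KB-3-1 line, 500 cells/well in DMEM/10% FBS, attached ~4 h before dosing.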
For orientation: In qHTS, concentration-response curves come from the screen itself.

Test [6] concerns the target Cytochrome P450 1A2 (Homo sapiens) (UniProt P05177). The test can be described thus: qHTS for inhibitors of CYPIA2 against the NCATS DSHEA and TCM libraries (AID 1919976).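 Note: light from luciferin formed by CYP1A2 from a pro-luciferin substrate; % is set by controls: 0 for no effect and ±100 for the full control effect.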 Particulars: recombinant CYP1A2 enzyme activity, luminescence; series mostly up to 37 µM. An outline of the steps: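 Enzyme and pro-luciferin substrate, or substrate alone as no-enzyme background, are pre-incubated with test samples for 15 min at room temperature. NADPH regeneration system (1x final) initiates a 30-45 min dark reaction; luciferase detection reagent follows before luminescence reading.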

Test [7] is described as follows: qHTS Counterscreen for compound interference against the NCATS DSHEA and TCM libraries (AID 1919978).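 Note: compounds preincubated with 1 µM D-luciferin or buffer before detection reagent; % of control where 0% means no effect.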 Particulars: firefly luciferase detection reagent interference, luminescence. In outline: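 With 1 uM D-luciferin or phosphate buffer only, compounds at final 19.5 nM–39.8 uM were incubated for 15 min at room temperature. Luciferase detection reagent was then added, and luminescence was measured after a further 30 min at room temperature.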

A short description of test [8]: Dual reporter qHTS for agonist of Pregnane X Receptor (hPXR) against the NCATS DSHEA and TCM libraries: Fluorescence readout (AID 1920058). Note: 0% is about no effect. Particulars: PXR dual reporter cells; series mostly up to 40 µM. In outline: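 Cells were plated at 2000 per well and allowed to attach for 5 h. Test substances were pinned in and incubated roughly 24 h. CellTiter-Fluor was then added and fluorescence measured after 1 h.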

The target in test [9] is Nuclear receptor subfamily 1 group I member 2 (Homo sapiens) (UniProt O75469). The test can be described thus: Dual reporter qHTS for agonist of Pregnane X Receptor (hPXR) against the NCATS DSHEA and TCM libraries: Luminescence readout (AID 1920059). Note: 0% is about no effect. Particulars: hPXR dual reporter cells, luciferase luminescence agonist; series mostly up to 40 µM. An outline of the steps:
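Luminescent PXR reporter read (ONE-Glo) after a CellTiter-Fluor viability read, following 24 h, 37C treatment of HepG2 cells stably carrying hPXR-Luc.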

Test [10] can be described thus: Dual reporter qHTS for antagonist of Pregnane X Receptor (hPXR) against the NCATS DSHEA and TCM libraries: Fluorescence Readout (AID 1920061). Note: 0% is about no effect. Particulars: PXR dual reporter cells, antagonist mode; series mostly up to 40 µM. An outline of the steps: (§2)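 Antagonist mode: rifampicin 2 uM final co-added with compounds to hPXR-LucHepG2 cells for 24 h at 37C. Viability by CellTiter-Fluor, Ex/Em 405/540 nm, 1 h; reporter by ONE-Glo luminescence.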

Test [11] is described as follows: qHTS profiling for inhibitors of Plasmodium falciparum proliferation (AID 504749).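 For activity, negative = inhibition: 0% = DMSO vehicle and full inhibition = artemisinin control.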 Note: nearly all actives have a fitted effect of over 60% in size. Note: potency is the fitted concentration of half-maximal effect. Particulars: P. falciparum in erythrocytes, SYBR Green DNA, 72 h, at 28.7 µM (top of the series). An outline of the steps:
(§3)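 SYBR Green fluorescence of parasite DNA, read after lysis and overnight dark incubation, measured growth over 72 h in erythrocyte culture at 0.3% parasitemia and 2.5% hematocrit. Data normalised to DMSO and 0.29 uM artemisinin, with plate-drift correction.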

The test system of test [12] is 3D7. The description is as above. Particulars: P. falciparum in erythrocytes, SYBR Green DNA, 72 h; series mostly up to 28.7 µM. In outline: as §3
Test [13] deals with 7G8. Described as above. Particulars: P. falciparum in erythrocytes, SYBR Green DNA, 72 h; series mostly up to 28.7 µM. An outline of the steps: as §3
The subject of test [14] is AA1029. The description is as above. Particulars: P. falciparum in erythrocytes, SYBR Green DNA, 72 h; series mostly up to 28.7 µM. In outline: as §3
Test [15] relates to AS120. The description is as above. Particulars: P. falciparum in erythrocytes, SYBR Green DNA, 72 h; series mostly up to 28.7 µM. In outline: as §3
Test [16] relates to ATS189. The description is as above. Particulars: P. falciparum in erythrocytes, SYBR Green DNA, 72 h; series mostly up to 28.7 µM. An outline of the steps: as §3
Test [17] concerns ATS95. The description is as above. Particulars: P. falciparum in erythrocytes, SYBR Green DNA, 72 h; series mostly up to 28.7 µM. An outline of the steps:
as §3

Test [18] has as its system C2A. Described as above. Particulars: P. falciparum in erythrocytes, SYBR Green DNA, 72 h; series mostly up to 28.7 µM. In outline: as §3
Test [19] deals with Nuclear receptor subfamily 1 group I member 2 (Homo sapiens) (UniProt O75469). The test can be described thus: Dual reporter qHTS for antagonist of Pregnane X Receptor (hPXR) against the NCATS DSHEA and TCM libraries: Luminescence Readout (AID 1920060).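 Note: HepG2 cells carrying hPXR luciferase reporter stimulated with rifampicin at 2 µM; 0% is about no effect.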 Particulars: hPXR dual reporter cells, luciferase luminescence, antagonist mode; series mostly up to 40 µM. An outline of the steps: as §2

Test [20] can be described thus: qHTS drug screen for cell cycle checkpoint inhibitors in PARPi-resistant BRCA-mutant ovarian cancer cell lines. (AID 1963452; calls by dose curve; note: potency is the fitted concentration of half-maximal effect). Particulars: PEO1/OlaR viability, CellTiter-Glo luminescence, 96 h; for Z-AUC: stronger effect = lower value. An outline of the steps: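 PEO1, PEO4 and PEO1/OlaR ovarian cancer cells, 600 per well, exposed 96 h at 37C to a dilution series. Viability read by CellTiter-Glo luminescence, normalized to DMSO and empty wells; activity summarized as Z-AUC.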

Where [21] appears, read: measured here: PEO1 parental Z-AUC.

Nuclear receptor subfamily 1 group I member 2 (Homo sapiens), sequence (O75469 whole entry, looked up): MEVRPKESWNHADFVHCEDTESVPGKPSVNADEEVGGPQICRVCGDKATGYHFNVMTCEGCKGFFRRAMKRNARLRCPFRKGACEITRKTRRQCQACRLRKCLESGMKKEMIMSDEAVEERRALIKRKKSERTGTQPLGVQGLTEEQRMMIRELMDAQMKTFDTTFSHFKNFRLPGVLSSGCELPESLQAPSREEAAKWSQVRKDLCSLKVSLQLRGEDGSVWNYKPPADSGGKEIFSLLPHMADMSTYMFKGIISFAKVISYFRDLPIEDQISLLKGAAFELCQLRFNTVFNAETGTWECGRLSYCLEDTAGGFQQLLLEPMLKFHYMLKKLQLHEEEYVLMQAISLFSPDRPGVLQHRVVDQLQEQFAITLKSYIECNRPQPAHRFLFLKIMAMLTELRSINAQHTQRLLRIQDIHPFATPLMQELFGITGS
Cytochrome P450 2C9 (Homo sapiens), sequence (P11712 whole entry, looked up): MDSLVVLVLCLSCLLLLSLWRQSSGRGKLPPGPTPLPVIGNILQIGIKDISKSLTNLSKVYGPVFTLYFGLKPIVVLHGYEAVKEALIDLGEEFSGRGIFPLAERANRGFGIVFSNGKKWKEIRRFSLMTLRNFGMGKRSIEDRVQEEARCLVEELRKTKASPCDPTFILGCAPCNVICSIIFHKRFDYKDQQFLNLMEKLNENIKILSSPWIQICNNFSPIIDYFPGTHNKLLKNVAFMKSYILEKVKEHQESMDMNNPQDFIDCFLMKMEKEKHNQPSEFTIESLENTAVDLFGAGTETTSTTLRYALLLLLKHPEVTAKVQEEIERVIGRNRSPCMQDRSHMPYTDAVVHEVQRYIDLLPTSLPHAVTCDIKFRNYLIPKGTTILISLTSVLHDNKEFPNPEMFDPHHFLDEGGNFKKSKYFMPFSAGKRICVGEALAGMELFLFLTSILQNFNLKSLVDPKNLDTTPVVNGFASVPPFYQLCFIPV
Cytochrome P450 2D6 (Homo sapiens), sequence (P10635 whole entry, looked up): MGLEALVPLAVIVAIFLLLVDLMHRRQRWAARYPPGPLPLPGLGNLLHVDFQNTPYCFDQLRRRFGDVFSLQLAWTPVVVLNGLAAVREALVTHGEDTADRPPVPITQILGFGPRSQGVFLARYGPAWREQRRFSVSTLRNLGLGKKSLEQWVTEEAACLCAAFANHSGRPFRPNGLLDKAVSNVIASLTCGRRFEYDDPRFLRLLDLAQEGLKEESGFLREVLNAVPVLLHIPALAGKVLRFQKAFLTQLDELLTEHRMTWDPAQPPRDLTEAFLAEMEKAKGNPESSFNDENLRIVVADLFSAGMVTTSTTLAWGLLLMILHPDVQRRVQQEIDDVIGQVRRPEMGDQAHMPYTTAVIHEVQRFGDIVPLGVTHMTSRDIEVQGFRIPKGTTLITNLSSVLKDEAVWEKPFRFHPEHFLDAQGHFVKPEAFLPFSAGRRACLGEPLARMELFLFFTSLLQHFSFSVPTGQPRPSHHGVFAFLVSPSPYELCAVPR
Cytochrome P450 2C19 (Homo sapiens), sequence (P33261 whole entry, looked up): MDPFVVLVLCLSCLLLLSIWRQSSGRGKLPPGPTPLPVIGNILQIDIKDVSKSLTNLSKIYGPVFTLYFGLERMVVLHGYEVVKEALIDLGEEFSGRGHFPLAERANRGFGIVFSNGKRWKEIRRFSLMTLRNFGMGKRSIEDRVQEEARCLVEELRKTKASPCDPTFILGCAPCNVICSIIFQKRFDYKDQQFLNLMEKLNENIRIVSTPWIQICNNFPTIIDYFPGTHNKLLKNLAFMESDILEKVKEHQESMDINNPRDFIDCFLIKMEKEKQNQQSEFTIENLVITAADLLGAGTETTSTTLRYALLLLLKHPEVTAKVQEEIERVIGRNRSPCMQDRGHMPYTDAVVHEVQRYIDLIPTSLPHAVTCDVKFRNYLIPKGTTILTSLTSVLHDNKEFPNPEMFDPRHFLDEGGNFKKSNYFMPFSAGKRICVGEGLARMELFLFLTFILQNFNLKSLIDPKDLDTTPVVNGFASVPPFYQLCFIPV
Cytochrome P450 3A4 (Homo sapiens), sequence (P08684 whole entry, looked up, canonical isoform): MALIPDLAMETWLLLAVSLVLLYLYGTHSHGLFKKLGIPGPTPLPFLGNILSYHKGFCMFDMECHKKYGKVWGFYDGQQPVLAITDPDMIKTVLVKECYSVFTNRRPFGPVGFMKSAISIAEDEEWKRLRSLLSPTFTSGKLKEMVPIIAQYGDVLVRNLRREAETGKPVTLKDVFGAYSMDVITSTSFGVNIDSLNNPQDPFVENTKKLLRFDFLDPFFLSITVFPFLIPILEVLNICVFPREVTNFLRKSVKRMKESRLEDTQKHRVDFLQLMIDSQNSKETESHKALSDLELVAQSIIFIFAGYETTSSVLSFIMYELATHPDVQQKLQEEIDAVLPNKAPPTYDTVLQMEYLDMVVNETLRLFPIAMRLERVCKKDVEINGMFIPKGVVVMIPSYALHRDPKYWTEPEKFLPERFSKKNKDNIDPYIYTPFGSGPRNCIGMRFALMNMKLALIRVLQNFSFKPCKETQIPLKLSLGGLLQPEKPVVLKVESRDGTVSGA
Cytochrome P450 1A2 (Homo sapiens), sequence (P05177 whole entry, looked up): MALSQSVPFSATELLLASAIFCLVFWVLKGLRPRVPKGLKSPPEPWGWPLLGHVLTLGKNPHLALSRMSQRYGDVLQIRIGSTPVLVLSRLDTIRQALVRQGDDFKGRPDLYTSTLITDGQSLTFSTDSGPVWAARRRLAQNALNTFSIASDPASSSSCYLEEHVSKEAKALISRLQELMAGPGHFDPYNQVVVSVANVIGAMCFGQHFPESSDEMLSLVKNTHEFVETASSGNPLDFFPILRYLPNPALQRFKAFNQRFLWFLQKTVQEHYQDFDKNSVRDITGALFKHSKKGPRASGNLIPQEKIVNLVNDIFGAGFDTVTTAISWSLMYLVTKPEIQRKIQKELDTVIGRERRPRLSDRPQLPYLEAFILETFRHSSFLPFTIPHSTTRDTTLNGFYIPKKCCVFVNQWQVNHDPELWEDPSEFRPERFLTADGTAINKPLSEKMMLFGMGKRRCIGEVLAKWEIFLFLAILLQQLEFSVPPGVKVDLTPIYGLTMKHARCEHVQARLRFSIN

With `Oc1cc(O)c2c(c1)OC(c1ccc(O)c(O)c1)C(O)C2` (configuration not stated), the result in [1], in test [2], in [5], in test [6], in test [8] and in test [9] was inactive. The call in test [10] was inactive. Further, the Potency entry in [3], in test [4], in [12], in [13], in test [14] and in [15] was “inactive” in each case. For the same compound, the Potency result in test [16], in [17] and in test [18] was “inactive” in each case. Besides, the max response in [7] was 0.755% (inactive). Besides, the values for the activity, negative = inhibition in [11] (parasite line A) and in [11] (parasite line B) were -12.6% (inactive) and -13.8% (inactive), respectively.
With `CC1=C(/C=C/C(C)=C/C=C/C(C)=C/CO)C(C)(C)CCC1`, the compound was classed as inactive in test [2], in test [5], in [8], in test [19] and in test [10]. In addition, the Potency in [3] is 14.1 µM (active); in test [13] it was 10 µM (active). Moreover, the max response in test [7] is 0.358% (inactive).
Turning to `CC(C)N(C[C@H]1O[C@@H](n2cnc3c(N)ncnc32)[C@H](O)[C@@H]1O)C1CC(CCc2nc3ccc(C(C)(C)C)cc3[nH]2)C1` (some centres not stated), the Z-AUC in [20] is 1.59 (inactive); in test [20] (setting [21]) it was 1.75; in test [20] (measured here: PEO4 Z-AUC), 1.7.
For `CCN(c1cc(C#CCN2CCOCC2)cc(C(=O)NCc2c(C)cc(C)[nH]c2=O)c1C)C1CCC(N(C)CCOC)CC1` (configuration not stated), in that order: 0.159 (inactive), 1.88 and 1.36.
As for `C=Cc1cc(O)cc2nc(-c3ccc(O)c(F)c3)oc12`, the Z-AUC in test [20] was 0.0399 (inactive); in test [20] (setting [21]), 0.836; in test [20] (measured here: PEO4 Z-AUC) it was 0.548.
For `CC(C)C(=O)OCC(=O)[C@@]12O[C@H](C3CCCCC3)O[C@@H]1C[C@H]1[C@@H]3CCC4=CC(=O)C=C[C@]4(C)[C@H]3[C@@H](O)C[C@@]12C`, in that order: -0.223 (inactive), 0.238 and -0.69.
On to `O=C(NCC(=O)N1CC[C@H](NC2CCC(O)(c3ccc(-c4ncccn4)cn3)CC2)C1)c1cccc(C(F)(F)F)c1` (some centres not stated), for which the values for the Z-AUC in test [20], in test [20] (setting [21]) and in test [20] (measured here: PEO4 Z-AUC) were -0.56 (inactive), -0.577 and -0.816, respectively.
On to `Cc1nnc(C(C)C)n1C1CC2CCC(C1)N2CC[C@H](NC(=O)C1CCC(F)(F)CC1)c1ccccc1` (some centres not stated), for which the Z-AUC in test [20] is 1.09 (inactive) and 0.404 (inactive); in test [20] (setting [21]) it was 1.65 and 0.521; in [20] (measured here: PEO4 Z-AUC), 1.24 and 0.375.
Regarding `CN(C)c1cccc(-c2c3c(=O)n(-c4ccccc4Cl)[nH]c3cc(=O)n2C)c1`, the Z-AUC in [20] was -0.625 (inactive); in [20] (setting [21]), -0.313; in test [20] (measured here: PEO4 Z-AUC), -0.353.
In the case of `O=c1ccn([C@@H]2O[C@H](CO)[C@@H](O)[C@H]2O)c(=O)[nH]1`, the Z-AUC is 1.3 (inactive) in test [20], 1.05 in [20] (setting [21]) and 0.867 in test [20] (measured here: PEO4 Z-AUC).
As for `Cc1ccc(C(=O)Nc2ccc(Oc3cc4cnn(C)c4cc3-c3cn[nH]c3)c(F)c2)c(=O)n1-c1ccc(F)cc1`, the Z-AUC in test [20] is -0.0237 (inactive); in [20] (setting [21]) it was 0.144; in test [20] (measured here: PEO4 Z-AUC) it was -0.211.
As for `CCCCC(=O)OCC(=O)[C@]1(O)Cc2c(O)c3c(c(O)c2[C@@H](O[C@H]2C[C@H](NC(=O)C(F)(F)F)[C@H](O)[C@H](C)O2)C1)C(=O)c1c(OC)cccc1C3=O`, the Potency in test [20] was 0.549 µM (active). Also, the Z-AUC is -2.19 in test [20] (setting [21]) and -1.93 in [20] (measured here: PEO4 Z-AUC).
Turning to `Cc1cccc(-c2[nH]c(CNc3ccccc3F)nc2-c2ccc3ncnn3c2)n1`, the Z-AUC was -0.298 (inactive) in test [20], 0.223 in test [20] (setting [21]) and -0.0692 in test [20] (measured here: PEO4 Z-AUC).
As to `COc1ccc2cc(OCC3(C(=O)O)CN(C(=O)c4ccc(F)cc4)C3)ccc2c1`, the Z-AUC in test [20] is -0.285 (inactive); in [20] (setting [21]), -0.144; in [20] (measured here: PEO4 Z-AUC) it was 0.261.
`C[C@H](CCC(=O)O)[C@H]1CC[C@H]2[C@@H]3[C@H](O)C[C@@H]4C[C@H](O)CC[C@]4(C)[C@H]3CC[C@]12C`: the Z-AUC in test [20] is 1.79 (inactive); in test [20] (setting [21]), 0.809; in [20] (measured here: PEO4 Z-AUC) it was 0.917.
For `NCc1ccc(OCCCc2sc(-c3ccc4c(c3)/C(=N/Nc3nc5ccccc5s3)CCC4)nc2C(=O)O)cc1`, in that order: 1.02 (inactive), 1.09 and 0.501.
The corresponding values for `CCNC(=O)CCC/C=C\C[C@@H]1[C@@H](/C=C/C(O)CCc2ccccc2)[C@@H](O)C[C@@H]1O` (some centres not stated) are 1.72 (inactive), 1.41 and 1.49.
